Test results taken from PubChem BioAssay (NCI).
Where “and” joins values, the source holds several entries; their conditions need not be identical. Equal values may be shown once. This is part of a sample that, as a whole, favours compounds with a hit. Of some 83,000 tested, about 20% had one in any assay.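 The endpoint reported here, percent growth, reads 100 for growth as untreated, 0 for no net growth and -100 for all cells dead.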 Calls of active or inactive are those of the source. The calls were made as follows: active = growth percent below 10; inactive = the rest.

How the values were obtained:
Assay in all cases: NCI-60 one-dose screen, 48 h (100 = growth as untreated, 0 = no growth, -100 = all killed)
Conditions in all cases: 10 µM unless noted
DU-145 prostate = test system: DU-145 prostate
K-562 leukemia = test system: K-562 leukemia
MALME-3M melanoma = test system: MALME-3M melanoma
MDA-MB-231 breast = test system: MDA-MB-231 breast
RXF 393 renal = test system: RXF 393 renal
SF-268 CNS = test system: SF-268 CNS
SF-295 CNS = test system: SF-295 CNS
SF-539 CNS = test system: SF-539 CNS
UACC-257 melanoma = test system: UACC-257 melanoma
M14 melanoma = test system: M14 melanoma

Row | SMILES | growth (DU-145 prostate) | growth (K-562 leukemia) | growth (MALME-3M melanoma) | growth (MDA-MB-231 breast) | growth (RXF 393 renal) | growth (SF-268 CNS) | growth (SF-295 CNS) | growth (SF-539 CNS) | growth (UACC-257 melanoma) | growth (M14 melanoma)
1 | CCN1C(=O)/C(=c2\sc3n(c2=O)C2C(NN=3)N(CC)C(=O)N2CC)c2ccccc21 (stereo not given) | 7% (active) | 7.63% (active) | 49.5% (inactive) | 23.9% (inactive) | -7.21% (active) | 61.7% (inactive) | 9.43% (active) | -20.9% (active) | 96.5% (inactive) | 46.2% (inactive)
2 | CCOc1ccccc1NC(=O)c1cc2ccccc2cc1O | 78.5% (inactive) | 22.8% (inactive) | 49.8% (inactive) | 54.9% (inactive) | 63.2% (inactive) | 80.6% (inactive) | 106% (inactive) | 84.6% (inactive) | 54.2% (inactive) | 64.6% (inactive)
3 | N#C/C(=N\Nc1ccc(Cl)cc1)C(=O)Nc1cc(-c2ccccc2)nn1-c1ccccc1 | 35% (inactive) | 12.2% (inactive) | 2.07% (active) | 24.3% (inactive) | 47.1% (inactive) | 19.9% (inactive) | 1.62% (active) | 52.3% (inactive) | 13.2% (inactive) | 35.6% (inactive)
4 | COc1ccc(C(CC(=O)c2ccc3c(c2)OCO3)C(=O)O)cc1OC (stereo not given) | 121% (inactive) and 106% (inactive) | 119% (inactive) and 90.1% (inactive) | 114% (inactive) and 90.3% (inactive) | 128% (inactive) and 113% (inactive) | 115% (inactive) and 106% (inactive) | 111% (inactive) and 97.7% (inactive) | 86.9% (inactive) and 81.9% (inactive) | 126% (inactive) and 104% (inactive) | 91.5% (inactive) and 106% (inactive) | 115% (inactive) and 103% (inactive)
5 | COc1cc(/C=C(/c2ccccc2)[N+](=O)[O-])c(OC)c2c1OCO2 | -87.4% (active) | 0.225% (active) | -49.6% (active) | -47.9% (active) | -79.8% (active) | 21.1% (inactive) | 28.8% (inactive) | -90.5% (active) | 17.3% (inactive) | 11.9% (inactive)
6 | COc1ccc(-c2csc(NC(=O)CN3CCN(CCO)CC3)n2)cc1NS(=O)(=O)c1cccc2c(N(C)C)cccc12 | 78.4% (inactive) | 23.1% (inactive) | -67.9% (active) | 71.9% (inactive) | 57.7% (inactive) | 81.2% (inactive) | 29.7% (inactive) | 65.7% (inactive) | 68.4% (inactive) | -73.6% (active)
7 | O=C1OCC2=C1C(c1cccc([N+](=O)[O-])c1)c1cc3c(cc1N2CCO)CCC3 (stereo not given) | 3.17% (active) | 7.29% (active) | 38.9% (inactive) | 30% (inactive) | 27.8% (inactive) | 33.1% (inactive) | -11.7% (active) | -16.4% (active) | 69.9% (inactive) | 3.09% (active)
8 | CCCCCO/N=C\c1c2c(O)c3c(O)c(C)c4c(c3c1O)C(=O)C(C)(O/C=C\C(OC)C(C)C(OC(C)=O)C(C)C(O)C(C)C(O)C(C)/C=C\C=C(\C)C(=O)N2)O4 (stereo not given) | 36% (inactive) | 17.6% (inactive) | 41.2% (inactive) | 31.4% (inactive) | 36.6% (inactive) | 31.2% (inactive) | 7.23% (active) | 37.3% (inactive) | 8.59% (active) | 28.2% (inactive)
9 | O=C(NNc1ccccc1)C1CCCN1 (stereo not given) | 60.7% (inactive) | 11% (inactive) | 76.4% (inactive) | 86.1% (inactive) | 107% (inactive) | 64.6% (inactive) | 85% (inactive) | 80.5% (inactive) | 88.6% (inactive) | 43.1% (inactive)
10 | COc1ccc(Nc2nn3c(SCC(=O)c4ccc(C)cc4)nnc3s2)cc1 | 101% (inactive) | 83.5% (inactive) | 98.7% (inactive) | 91.7% (inactive) | 97.1% (inactive) | 100% (inactive) | 100% (inactive) | 107% (inactive) | 108% (inactive) | 99.2% (inactive)
11 | O=C1/C(=C/c2cn(-c3ccccc3)nc2-c2ccccc2)SC(=S)N1c1ccc(Cl)cc1 | 74.6% (inactive) | 63.8% (inactive) | 95.4% (inactive) | 79.8% (inactive) | 88.4% (inactive) | 62.5% (inactive) | 44.6% (inactive) | 84.2% (inactive) | 89.8% (inactive) | 65.8% (inactive)
12 | CN(C)CCCn1c2nc(=O)[nH]c(=O)c-2nc2cc(Cl)c(Cl)cc21 | 115% (inactive) | 47.9% (inactive) | 106% (inactive) | 98.6% (inactive) | 111% (inactive) | 108% (inactive) | 99.3% (inactive) | 105% (inactive) | 41.7% (inactive) | 51.1% (inactive)
13 | CCCn1nc(C(=O)N2CCCCC2)c2c1CCC(N1CCC(c3ccncc3)CC1)C2 (stereo not given) | 105% (inactive) | 101% (inactive) | 115% (inactive) | 118% (inactive) | 117% (inactive) | 97% (inactive) | 106% (inactive) | 107% (inactive) | 102% (inactive) | 97.3% (inactive)
14 | O=C(NCc1cccnc1)/C(=C\c1ccc(Br)cc1)S(=O)(=O)c1ccccc1 | -86.8% (active) | 29.7% (inactive) | -20.5% (active) | -65.7% (active) | -88% (active) | -30.9% (active) | 13.9% (inactive) | -59% (active) | -20.5% (active) | -41.1% (active)
15 | C[C@]12CCc3c(ccc4cc(O)ccc34)[C@@H]1C[C@H](O)[C@@H]2O | 108% (inactive) | 105% (inactive) | 113% (inactive) | 79.9% (inactive) | 102% (inactive) | 103% (inactive) | 95.3% (inactive) | 102% (inactive) | 102% (inactive) | 103% (inactive)
16 | COc1cc(Nc2nc3ccccc3cc2C(=O)Nc2ccc(F)c(F)c2)cc(OC)c1OC | 30% (inactive) | 16.8% (inactive) | 51.5% (inactive) | 30.5% (inactive) | 68.3% (inactive) | 40.4% (inactive) | 14.2% (inactive) | 37.9% (inactive) | 52.3% (inactive) | 24.4% (inactive)
17 | Nc1nc(N)c2c(n1)NC(c1ccc(Cl)cc1)CC(c1cccc(Nc3ccncc3)c1)=N2 (stereo not given) | 70% (inactive) | 27% (inactive) | 57% (inactive) | 49.8% (inactive) | 49.2% (inactive) | 61.7% (inactive) | 64.5% (inactive) | 63.5% (inactive) | 52.3% (inactive) | 35.4% (inactive)
18 | COc1ccc(NC(=O)Nc2ccccc2CNc2nc(Nc3ccc(OCCN4CCCC4)cc3)ncc2Cl)cc1 | 18% (inactive) | 0.588% (active) | -63.7% (active) | -59.1% (active) | -75.6% (active) | 35.8% (inactive) | 11.1% (inactive) | -84.2% (active) | -46.8% (active) | -75.6% (active)
19 | CC[C@]12CN3CCc4c([nH]c5ccccc45)[C@@](C(=O)OC)(c4cc5c(cc4OC)N(C)[C@H]4[C@@](O)(C(=O)OC)[C@H](OC(C)=O)[C@]6(CC)C=CCN7CC[C@]54[C@@H]76)CC(C3)[C@H]1O2 (stereo not given in full) | -21.8% (active) | 16.6% (inactive) | 56.1% (inactive) | -28.8% (active) | 10.2% (inactive) | 26.4% (inactive) | -22.9% (active) | 2.86% (active) | 42.3% (inactive) | -29.3% (active)
20 | O=C1/C(=C/c2ccc(F)c(F)c2)CN(C(=O)C(Cl)Cl)C/C1=C\c1ccc(F)c(F)c1 | -98.1% (active) | -19.4% (active) | -80.2% (active) | -73.7% (active) | -93.1% (active) | -39.4% (active) | -96.8% (active) | -98.9% (active) | -74.8% (active) | -90.1% (active)
21 | C=C1C(=O)O[C@@H]2[C@H]3[C@H](COC(C)=O)[C@@H](OC(C)=O)C[C@H]3C(=C)[C@@H](O)C[C@@H]12 | 76.5% (inactive) | 86.8% (inactive) | 88.9% (inactive) | 99% (inactive) | 99.5% (inactive) | 96.5% (inactive) | 103% (inactive) | 103% (inactive) | 83.3% (inactive) | 87.6% (inactive)
22 | Nc1ncnc2c1C(c1ccc([N+](=O)[O-])cc1)c1sc3c(F)cccc3c1O2 (stereo not given) | 93.1% (inactive) | 83.4% (inactive) | 104% (inactive) | 84.4% (inactive) | 101% (inactive) | 98.7% (inactive) | 106% (inactive) | 96% (inactive) | 121% (inactive) | 112% (inactive)
23 | COc1ccc(Oc2nc(Nc3ccc(N4CCOCC4)cc3)ncc2NC(=O)c2cccc(C(F)(F)F)c2)cc1 | 91.9% (inactive) | 56% (inactive) | 97.5% (inactive) | 69.1% (inactive) | 65.6% (inactive) | 89.5% (inactive) | 85.6% (inactive) | 77.3% (inactive) | 98.2% (inactive) | 80.7% (inactive)
24 | N=C(N)c1ccc(-c2ccc(-c3ccc(Cl)c(Cl)c3)s2)cc1 | -88.9% (active) | -11.6% (active) | 78.7% (inactive) | -20.2% (active) | 77.9% (inactive) | 56.2% (inactive) | 35.5% (inactive) | 52.7% (inactive) | 96.6% (inactive) | 38.1% (inactive)
25 | O=Nc1c(O)ccc2ccccc12 | 83.9% (inactive) and 113% (inactive) | 51% (inactive) and 87.7% (inactive) | 33.3% (inactive) and 122% (inactive) | 57.4% (inactive) and 62.7% (inactive) | 80.5% (inactive) and 102% (inactive) | 49.6% (inactive) and 103% (inactive) | 91.3% (inactive) and 109% (inactive) | 94.9% (inactive) and 104% (inactive) | -51.3% (active) and 80.8% (inactive) | 49.6% (inactive) and 104% (inactive)
